Drawing on PubChem BioAssay AID1817 (Sanford-Burnham Center for Chemical Genomics, 2009), this text covers displacement for 91 compounds.

“And” between values parts separate entries of the source, which are not always exact repeats. Equal values may be shown once. About 50 (0.02%) of roughly 290,000 compounds were called active. Only a selection was taken, and actives are over-represented in it overall. Potency and affinity values are given separately. Values without a mark were called inactive.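 The calls were made as follows: active = displacement of at least 50% at 20 µM, with a fluorescence ratio check between 0.3 and a set limit; inactive = the rest.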

This assay deals with E3 ubiquitin-protein ligase SIAH1 (Homo sapiens) (UniProt Q8IUQ4). As to the kind of experiment: blockers of Siah-1 interaction with plectin peptide – biochemical, fluorescence polarization, rhodamine-plectin, uHTS, primary screen (AID 1817).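 Also: plate controls were Siah plus tracer with DMSO for no effect and tracer alone without Siah for full effect.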 Conditions: Siah-1 / rhodamine-plectin peptide fluorescence polarization; at 20 µM; active compounds read high. On the technique in general: Fluorescence polarisation rises when a labelled molecule tumbles more slowly, as on binding a larger partner.
E3 ubiquitin-protein ligase SIAH1 (Homo sapiens), sequence (Q8IUQ4 whole entry, looked up): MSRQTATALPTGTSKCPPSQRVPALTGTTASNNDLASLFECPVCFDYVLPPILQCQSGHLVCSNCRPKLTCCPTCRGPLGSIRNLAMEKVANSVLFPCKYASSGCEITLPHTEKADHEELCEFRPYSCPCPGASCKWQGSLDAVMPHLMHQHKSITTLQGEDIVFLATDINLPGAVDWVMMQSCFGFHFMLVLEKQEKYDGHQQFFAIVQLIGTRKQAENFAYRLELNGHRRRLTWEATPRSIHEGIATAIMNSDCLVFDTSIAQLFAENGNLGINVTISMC
Turning to `O=C1C=C(Nc2ccccc2)c2ccccc2C1=O`, the displacement is 45.4%.

Take `COc1ccc(OC)c(-c2c3cc(O)c(=O)cc-3oc3cc(O)c(O)cc23)c1`: the displacement is 58.5%.

As to `COCCNC(=S)N(CCc1c(C)[nH]c2ccc(C)cc12)Cc1ccco1`, the displacement was 1.4%.

As for `CC(C)N1CCC(N2CCN(C/C=C/c3ccc(F)cc3)CC2CCO)CC1` (stereo unspecified), the displacement is 12%.

Take `CCOC(=O)CN1C(=O)CN(c2ccc(C)cc2)C1=O`: the displacement was 5.5%.

As for `Cc1c(C)n(C(=O)CSc2nc3ccccc3[nH]2)c2ccccc12`, the displacement is 51% (active).

With `COc1cccc(OCc2cc(C(=O)NC3CCOCC3)no2)c1`, the displacement is 1.4%.

Regarding `CC(=O)c1ccc(NC(=O)CCNS(=O)(=O)c2ccccc2F)cc1`, the displacement was -1.6%.

As to `Cc1ccc(-c2nnc(SCC(=O)NC(=O)Nc3ccc(C)cc3C)n2N)cc1`, the displacement was 5.1%.

Turning to `CCN(CC)C(=O)c1ccc2c(c1[N+](=O)[O-])C(=O)c1ccccc1C2=O`, the displacement is 34.3%.

As to `Cc1nc(N)sc1-c1csc(Nc2ncccn2)n1`, the displacement was 57.3% (active).

For `CCc1nnc(NS(=O)(=O)c2ccc(NC(=S)NC(=O)/C=C/c3ccc([N+](=O)[O-])cc3)cc2)s1`, the displacement was 12.8%.

Consider `O=C(NCc1ccccn1)C1CCN(S(=O)(=O)N2CCCC2)CC1`, for which the displacement was 3.2%.

Turning to `COCCNC(=O)/C(C#N)=C/c1ccc(OCc2ccc(F)cc2)cc1`, the displacement was -1.7%.

As to `O=C(Nc1ccc(Br)cc1)c1ccc(N2C(=O)C3CCCCC3C2=O)cc1` (stereo unspecified), the displacement is -1%.

On to `COc1ccc(OCCn2c(N)nc3ccccc32)cc1`, for which the displacement is 3.4%.

For `COC(=O)c1ccc2c(c1O)C(=O)c1ccccc1C2=O`, the displacement was 71.8% (active).

Take `CCOC(=O)c1ccc(-n2c(O)c(/C=N/NC(=O)C3COc4ccccc4O3)c3ccccc3c2=O)cc1` (stereo unspecified): the displacement is -6%.

In the case of `COc1cccc(C(=O)N2CCN(Cc3ccccc3Br)CC2)c1`, the displacement was 3.1%.

As to `O=C(C1CCN(S(=O)(=O)c2ccc(F)cc2)CC1)N1CC=C(c2ccccc2)CC1`, the displacement was 3%.

With `COCCCNc1oc(-c2ccccc2Cl)nc1C#N`, the displacement was -5.3%.

Regarding `CCO/C=C1/C(=O)N(CC)c2ccccc21`, the displacement is -7.3%.

Consider `Cc1cc(CN(C)C(=O)CC2C(=O)NCCN2Cc2ccc(-c3ccccc3)cc2)on1` (stereo unspecified), for which the displacement is -0.5%.

For `O=c1cc(-c2ccccc2)[nH]n1-c1ccc([N+](=O)[O-])cc1`, the displacement is -0.2%.

In the case of `COc1ccc(CCC(=O)Nc2ccc(S(=O)(=O)N3CCOCC3)cc2)cc1`, the displacement was 1.9%.

`CCOC(=O)C1(S(=O)(=O)c2ccc(Cl)cc2)CCN(Cc2ccc(C)cc2)CC1`: the displacement is -0.2%.

On to `O=C(Nc1ccc(S(=O)(=O)N2CCOCC2)cc1)c1ccc(S(=O)(=O)N2CCOCC2)cc1`, for which the displacement was -5.8%.

Turning to `COc1cc([N+](=O)[O-])ccc1NC(=S)Nc1cccc(C(=O)O)c1`, the displacement was -2.6%.

Turning to `Cc1ccc(-n2ncc3c2CC(C)(C)CC3NC(=O)c2ccc[n+]([O-])c2)cc1` (stereo unspecified), the displacement was 4.8%.

Regarding `COC(=O)c1ccc2c(=O)n(CCCN3CCCC3=O)c(=S)[nH]c2c1`, the displacement was -3.7%.

As to `Cc1ccsc1C=Nc1ccc(O)cc1`, the displacement was 55.3% (active).

Consider `O=C(Nc1ccc(S(=O)(=O)Nc2nccs2)cc1)/C(=C/c1ccccc1Cl)NC(=O)c1ccccc1`, for which the displacement is 54.4% (active).

Regarding `C[C@@H](C[C@@H](O)[C@H](O)C(C)(C)O)[C@@H]1CC[C@]2(C)C3=CC[C@H]4C(C)(C)C(=O)CC[C@]4(C)[C@H]3CC[C@@]12C`, the displacement is 2.8%.

With `O=C(O)Cn1c(=S)sc2ccccc21`, the displacement is -2.4%.

Consider `O=c1[nH]c(-c2ccc3c(c2)OCO3)nc2c1sc(=S)n2-c1ccccc1`, for which the displacement is 1.9%.

With `CC(C)c1ccccc1NC(=S)N(C)C`, the displacement is -9.8%.

Turning to `O=C(O)c1ccc(NS(=O)(=O)c2ccc(C(=O)Nc3ccccc3)cc2)cc1`, the displacement is -5.7%.

In the case of `Cn1c(Cc2csc(N)n2)nnc1SCC(=O)NC1CCCCC1`, the displacement was 0.1%.

As for `CCCCNC1=CC(=O)C(=O)c2ccccc21`, the displacement was 60% (active).

As to `CCN1CCN(c2cc(N3CCN(C(=O)c4ccco4)CC3)c3c4c(onc24)-c2ccccc2C3=O)CC1`, the displacement was 51.9%.

As for `CCn1c(SC(C)C(=O)O)nnc1-c1cccnc1` (stereo unspecified), the displacement was -1.4%.

In the case of `O=C(CN1C(=O)N/C(=C\c2ccccc2OCc2ccc(C(=O)O)cc2)C1=O)Nc1ccccc1F`, the displacement was 10.4%.

Turning to `CCOC(=O)N/N=C\c1ccc(OC(=O)c2ccc3c(c2)OCO3)cc1`, the displacement was 1.3%.

As to `COc1ccc(CCn2c(N)c(C(=O)NCc3ccco3)c3nc4ccccc4nc32)cc1OC`, the displacement is -1.3%.

Turning to `Cc1cc(C)n2nnnc2c1C#N`, the displacement is 1.6%.

`COC(=O)c1cc2ccccc2oc1=O`: the displacement was -2.6%.

Take `Cc1ccc(/C=c2\s/c(=C(/C#N)C(=O)N3CCCC3)n(Cc3ccco3)c2=O)s1`: the displacement was -3%.

In the case of `COC(=O)CCSc1nc(N2CCOCC2)c2c(c1C#N)CC(C)(C)OC2`, the displacement was 1.2%.

Turning to `CCc1nc(Cl)c(C#N)c2c1CCCC2`, the displacement is 3.8%.

For the compound `CCN(CC)CCOC(=O)c1ccc(N/C=C(/C#N)c2nc(-c3cccc(OC)c3)cs2)cc1`, the displacement is -5.2%.

With `CCCN1C(=O)/C(=c2\s/c(=C3\C=Cc4ccccc4N3CC)c(=O)n2-c2ccccc2)SC1=S`, the displacement is -1.6%.

Regarding `CC(=O)Nc1ccc(N=Cc2c(O)ccc3ccccc23)cc1`, the displacement was -0.3%.

Turning to `COc1ccccc1C(=O)Nc1ccnn1C1CCN(Cc2ccc3nonc3c2)CC1`, the displacement was 7.2%.

Regarding `Cc1ccsc1/C=N/N=C/c1sccc1C`, the displacement is -9.3%.

For `COc1ccc2c(c1O)C(=O)c1ccccc1C2=O`, the displacement is 2.4%.

Regarding `CCc1nnc(NS(=O)(=O)c2ccc(NC(=S)NC(=O)/C=C/c3cccs3)cc2)s1`, the displacement was 15.5%.

For the compound `COc1ccc(/C=c2\s/c(=C(/C#N)C(=O)NCc3ccco3)n(-c3ccccc3)c2=O)cc1`, the displacement is 21.4%.

In the case of `COc1ccc(C(CNC(=O)C(C)c2ccc3cc(OC)ccc3c2)N(C)C)cc1` (stereo unspecified), the displacement is 5.2%.

As for `O=C(COC(=O)c1ccc2c(c1Cl)C(=O)c1ccccc1C2=O)NC1CC1`, the displacement is -3.3%.

In the case of `COc1cc(NS(=O)(=O)c2ccc(NC(=O)/C(=C/c3ccccc3Cl)NC(=O)c3ccccc3)cc2)nc(OC)n1`, the displacement is 13.9%.

Consider `CC1CCc2onc(C(=O)NCc3ccco3)c2C1` (stereo unspecified), for which the displacement was 3.6%.

In the case of `O=c1cc2oc3cc(O)c(O)cc3c(-c3ccccc3[N+](=O)[O-])c-2cc1O`, the displacement is 48.7%.

`O=S(=O)(O)c1cccc(N=Nc2c(O)ccc3ccccc23)c1`: the displacement was -4.3%.

Take `Oc1c(/C=N/Nc2cccc3cccnc23)ccc2ccccc12`: the displacement is 93.1% (active).

With `O=c1ccc2cc(S(=O)(=O)N3CCN(c4ccc(Cl)cc4)CC3)ccc2o1`, the displacement was -0.9%.

Regarding `COc1ccccc1CN1CC(C(=O)N(C)Cc2ccc(C)o2)CCC1=O` (stereo unspecified), the displacement was -3.9%.

Turning to `Cc1oc2cc(O)ccc2c(=O)c1-c1ccccc1`, the displacement was 8.8%.

Regarding `CC1=C(C#N)c2nc(N)c(C#N)c(C)c2/C1=C\c1ccc(OCC(=O)O)c(Cl)c1`, the displacement was 0%.

For the compound `C1CC2CN(c3nc4nonc4nc3N3CCSCC3)CCN2C1` (stereo unspecified), the displacement is 1.1%.

Regarding `Nc1ccc(-c2c3ccc(=O)cc-3oc3cc(O)ccc23)cc1C(=O)O`, the displacement is 3%.

Take `O=C(Nc1ccc(Nc2ccncc2)cc1)c1ccc([N+](=O)[O-])cc1`: the displacement is 2.7%.

Take `Cc1ccc(N(C)S(=O)(=O)c2cc3c(cc2C)NC(=O)CO3)cc1`: the displacement was -1%.

Consider `O=C(O)CCNc1cc(N2CCN(C(=O)c3ccco3)CC2)c2noc3c2c1C(=O)c1ccccc1-3`, for which the displacement was 63%.

`CC(C)(C)c1nnc(N/N=C/c2ccc(Br)cc2)n(N)c1=O`: the displacement is 7.3%.

For `COc1ccc(-c2cc(C(=O)N3CCc4ccccc4C3)no2)cc1`, the displacement is 0.3%.

Take `CC12CCC(C(=O)N(NC(=O)c3ccc(O)cc3)C1=O)C2(C)C` (stereo unspecified): the displacement is -2.6%.

On to `O=c1[nH]n(-c2ccccc2)c(=O)c2ccccc12`, for which the displacement is 0%.

As to `CCOc1ccc2noc3c2c1C(=O)c1ccccc1-3`, the displacement was 37.3%.

For `Cc1c2cc(O)c(=O)cc-2oc2cc(O)c(O)cc12`, the displacement was 70.1% and 99.1%.

With `Cc1ccc(O)c(N=Cc2cc(Cc3ccccc3)cc([N+](=O)[O-])c2O)c1`, the displacement was 22.9%.

In the case of `Oc1ccccc1/C=N/NC(=S)NC1CC2CC1C1C=CCC21` (stereo unspecified), the displacement is 2.4%.

Take `O=C(NC(=S)Nc1ccc(S(=O)(=O)Nc2nccs2)cc1)c1ccccc1`: the displacement was -2.4%.

On to `COc1ccc(OCC(O)CNC(=O)c2ccccc2C(=O)O)cc1` (stereo unspecified), for which the displacement was 8.1%.

Consider `CCN1C(=C(C#N)C#N)C=Cc2ccccc21`, for which the displacement is 8.2%.

As to `Cc1cccc(N2CCN(C(=O)c3ccc(NC(=O)C4CCCO4)cc3)CC2C)c1` (stereo unspecified), the displacement is 1.8%.

As for `O=C(/C=C/c1ccc(OCCCF)cc1)NCc1ccc(Cl)cc1`, the displacement is 33.7%.

`Cn1c(Cl)c(/C=N/OC(=O)c2ccccc2Cl)c2ccccc21`: the displacement is -1.7%.

`Cc1cc(/C=C2\NC(=O)NC2=O)c(C)n1-c1ccc(N2CCOCC2)cc1`: the displacement was -9.1%.

For the compound `COc1ccc(N2CCN(C(C)C(=O)N3CCc4ccccc43)CC2)cc1` (stereo unspecified), the displacement is -5.4%.

Regarding `Cc1[nH]c2ccccc2c1C(=O)CSc1nc2ccccc2[nH]1`, the displacement was -0.5%.

On to `O=C(Cn1cnc2c(cnn2-c2ccccc2)c1=O)N1CCN(c2ccc(F)cc2)CC1`, for which the displacement is 0.6%.
